This is part of a sample that, as a whole, favours compounds with a hit. Of some 83,000 tested, about 20% had one in any assay.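 How to read the values: 0–100, growth inhibition (40 = 60% inhibited); 0, no net growth; -100 to 0, cell death (-40 = 40% of starting cells died; -100 = all dead).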 A number with no mark means an inactive call. Active and inactive are the calls of the source. How the source made its calls: active means growth percent below 10; inactive means the rest.

The results in this text go back to PubChem BioAssay (NCI).

Among the test systems are HCT-15 colon; HT29 colon; SNB-75 CNS; SNB-19 CNS; U251 CNS; PC-3 prostate; SK-MEL-5 melanoma; UACC-62 melanoma; LOX IMVI melanoma; SK-MEL-28 melanoma; SK-MEL-2 melanoma; EKVX NSCLC; SN12C renal; UO-31 renal; TK-10 renal; ACHN renal; A498 renal; CCRF-CEM leukemia; MOLT-4 leukemia; SR leukemia.
What all share (test): NCI-60 one-dose screen, 48 h (100 = growth as untreated, 0 = no growth, -100 = all killed)
Conditions in all cases: 10 µM unless noted

As for `CC(C)(C)c1ccc(O)c(Cc2cc(C(C)(C)C)ccc2O)c1`, the growth in the test on HCT-15 colon was 101%; in the test with HT29 colon it was 98.7%; with SNB-75 CNS it was 89.2%; with SNB-19 CNS, 101%; in the test on U251 CNS, 90.2%; with PC-3 prostate, 12.5%. The growth in the test with SK-MEL-5 melanoma was 99%; in the test with UACC-62 melanoma it was 87.8%; with LOX IMVI melanoma, 99.1%; in the test with SK-MEL-28 melanoma, 104%; in the test on SK-MEL-2 melanoma it was 80%; in the test on EKVX NSCLC, 78.5%. Moreover, the growth was 87.5% in the test with SN12C renal; 85.7% in the test with UO-31 renal; 94.2% with TK-10 renal; 106% with ACHN renal; 87.3% in the test on A498 renal; 0.931% (active) in the test on CCRF-CEM leukemia. Besides, the results for the growth with MOLT-4 leukemia and in the test with SR leukemia were 64.6% and 24.5%, respectively.

With `COc1cc(-c2csc(NC(=O)Nc3cc(Cl)cc(Cl)c3)n2)cc(OC)c1OC`, the growth was 14.5% in the test with HCT-15 colon; 21.9% with HT29 colon; -29.2% (active) with SNB-75 CNS; 9% (active) in the test on SNB-19 CNS; -80.1% (active) with U251 CNS; 10.7% in the test on PC-3 prostate. Moreover, the growth was 54.5% in the test on SK-MEL-5 melanoma; -62.2% (active) in the test with UACC-62 melanoma; 6.77% (active) in the test with LOX IMVI melanoma; 30.6% with SK-MEL-28 melanoma; 75.2% with SK-MEL-2 melanoma; 1.71% (active) with EKVX NSCLC. For the same molecule, the growth in the test on SN12C renal was -84% (active); in the test with UO-31 renal it was -66% (active); with TK-10 renal it was -68.9% (active); in the test with ACHN renal it was -33% (active); in the test with A498 renal, -25.9% (active); in the test on CCRF-CEM leukemia, 13.5%. Besides, the figures for the growth in the test with MOLT-4 leukemia and in the test with SR leukemia were 16.3% and -4.59% (active), respectively.

As for `COc1ccc(-c2cc(-c3nnc(SCC(=O)Nc4ccc(/C(C)=N\O)cc4)o3)c3ccccc3n2)cc1`, the growth with HCT-15 colon was 100%; in the test with HT29 colon it was 101%; with SNB-75 CNS, 98.3%; in the test on SNB-19 CNS it was 90.8%; in the test on U251 CNS, 101%; in the test with PC-3 prostate, 100%. Moreover, the growth was 99.2% in the test with SK-MEL-5 melanoma; 106% with UACC-62 melanoma; 97.7% in the test with LOX IMVI melanoma; 114% with SK-MEL-28 melanoma; 98% in the test with SK-MEL-2 melanoma; 103% with EKVX NSCLC. Moreover, the growth was 104% in the test on SN12C renal; 97.7% with UO-31 renal; 96.4% in the test with TK-10 renal; 117% with ACHN renal; 101% with A498 renal; 97.9% in the test on CCRF-CEM leukemia. The figures for the growth in the test with MOLT-4 leukemia and in the test with SR leukemia were 106% and 113%, respectively.

Take `COc1cc(/C=C/CO)cc(OC)c1O[C@@H]1O[C@H](CO)[C@@H](O)[C@H](O)[C@H]1O`: the growth in the test with HCT-15 colon was 101%; in the test with HT29 colon, 100%; in the test with SNB-75 CNS, 94.9%; in the test with SNB-19 CNS, 97.2%; in the test with U251 CNS, 96.1%; in the test with PC-3 prostate it was 95.1%. The growth with SK-MEL-5 melanoma was 98.9%; in the test with UACC-62 melanoma, 100%; with LOX IMVI melanoma it was 96.1%; in the test with SK-MEL-28 melanoma, 105%; in the test with SK-MEL-2 melanoma, 108%; with EKVX NSCLC it was 95%. Further, the growth with SN12C renal was 96.8%; in the test on UO-31 renal, 97.1%; in the test on TK-10 renal, 98.7%; with ACHN renal, 109%; with A498 renal, 77.2%; in the test with CCRF-CEM leukemia, 96.2%. Moreover, the growth was 94.8% with MOLT-4 leukemia and 95.2% in the test on SR leukemia.

As to `O=c1[nH]c(-c2cccc(F)c2)cc2cc(F)ccc12`, the growth with HCT-15 colon was 16.7%; in the test on HT29 colon, 6.64% (active); in the test on SNB-75 CNS, 12.1%; with SNB-19 CNS, 26.6%; in the test on U251 CNS, 21.6%; with PC-3 prostate it was 16.3%. The growth was 42.2% in the test with SK-MEL-5 melanoma; 36.4% in the test on UACC-62 melanoma; 43.3% in the test on LOX IMVI melanoma; 61.7% in the test with SK-MEL-28 melanoma; 67.4% in the test on SK-MEL-2 melanoma; 39.3% in the test with EKVX NSCLC. For the same molecule, the growth in the test on SN12C renal is 49.3%; in the test with UO-31 renal, 55.8%; in the test with TK-10 renal it was 58.5%; in the test on ACHN renal, 47%; in the test on A498 renal, 21.9%; in the test with CCRF-CEM leukemia it was 13.6%. Besides, the growth in the test on MOLT-4 leukemia is 21.9%; with SR leukemia, 22.5%.

With `CC1(C)CC[C@]2(c3nnc(-c4ccncc4)o3)CC[C@]3(C)C(=CC[C@@H]4[C@@]5(C)CCC(=O)C(C)(C)[C@@H]5CC[C@]43C)[C@@H]2C1`, the growth in the test with HCT-15 colon is 71.8%; in the test with HT29 colon, 77.5%; in the test with SNB-75 CNS it was 88.7%; in the test on SNB-19 CNS, 78.7%; in the test on U251 CNS, 76.9%; in the test on PC-3 prostate it was 47.5%. Besides, the growth in the test with SK-MEL-5 melanoma was 74.3%; in the test on UACC-62 melanoma, 67.3%; with LOX IMVI melanoma, 72.2%; with SK-MEL-28 melanoma, 83.5%; in the test with SK-MEL-2 melanoma, 96%; in the test on EKVX NSCLC, 76.3%. In addition, the growth was 79.7% in the test on SN12C renal; 77.5% in the test on UO-31 renal; 128% in the test with TK-10 renal; 88.7% in the test with ACHN renal; 106% with A498 renal; 75.5% in the test with CCRF-CEM leukemia. Besides, the growth with MOLT-4 leukemia is 52%; with SR leukemia, 63.7%.

`CCOC(=O)C1=C(C)n2nc(CC#N)c(C#N)c2NC1c1ccc(Cl)cc1` (stereo not given): the growth is 97.1% in the test on HCT-15 colon; 111% with HT29 colon; 86.1% with SNB-75 CNS; 106% in the test with SNB-19 CNS; 107% in the test on U251 CNS; 91.3% in the test on PC-3 prostate. Besides, the growth in the test on SK-MEL-5 melanoma was 98.3%; in the test on UACC-62 melanoma, 94.4%; with LOX IMVI melanoma, 94.7%; in the test on SK-MEL-28 melanoma, 101%; in the test with SK-MEL-2 melanoma, 105%; in the test with EKVX NSCLC, 89%. Also, the growth in the test with SN12C renal is 96.6%; in the test on UO-31 renal it was 73.3%; with TK-10 renal it was 123%; in the test with ACHN renal, 90.8%; in the test with A498 renal it was 98.6%; with CCRF-CEM leukemia, 96.4%. In addition, the growth is 104% in the test with MOLT-4 leukemia and 101% with SR leukemia.

As for `CO[C@@]12C=C[C@@]34CCC(=O)N3c3ccccc3[C@@H](O1)C4C2`, the growth was 104% with HCT-15 colon; 101% in the test with HT29 colon; 90.5% in the test with SNB-75 CNS; 99.1% with SNB-19 CNS; 99.7% with U251 CNS; 100% with PC-3 prostate. Besides, the growth in the test with SK-MEL-5 melanoma was 104%; with UACC-62 melanoma it was 94.5%; with LOX IMVI melanoma it was 96.9%; in the test on SK-MEL-28 melanoma, 113%; with SK-MEL-2 melanoma, 101%; in the test with EKVX NSCLC, 98.8%. Also, the growth in the test with SN12C renal is 95.5%; in the test with UO-31 renal, 81.4%; in the test with TK-10 renal, 95.1%; with ACHN renal, 98.6%; with A498 renal it was 109%; with CCRF-CEM leukemia, 90.1%. For the same molecule, the growth with MOLT-4 leukemia was 95.9%; in the test on SR leukemia, 96.9%.
